Assay in all cases: log2 ratio of Biotin-Ahx-Ub-VS probe labelling (fragment/DMSO); higher = less target engagement (more negative = stronger competition), active = hit call of the paper (q ≤ 0.05, log2 ratio ≤ -1)
What all share (settings): compound concentration: 200 uM; treatment time: 3 h

In assay [1] the target is T1, USP19 (UniProt O94966).
T1 sequence (whole entry): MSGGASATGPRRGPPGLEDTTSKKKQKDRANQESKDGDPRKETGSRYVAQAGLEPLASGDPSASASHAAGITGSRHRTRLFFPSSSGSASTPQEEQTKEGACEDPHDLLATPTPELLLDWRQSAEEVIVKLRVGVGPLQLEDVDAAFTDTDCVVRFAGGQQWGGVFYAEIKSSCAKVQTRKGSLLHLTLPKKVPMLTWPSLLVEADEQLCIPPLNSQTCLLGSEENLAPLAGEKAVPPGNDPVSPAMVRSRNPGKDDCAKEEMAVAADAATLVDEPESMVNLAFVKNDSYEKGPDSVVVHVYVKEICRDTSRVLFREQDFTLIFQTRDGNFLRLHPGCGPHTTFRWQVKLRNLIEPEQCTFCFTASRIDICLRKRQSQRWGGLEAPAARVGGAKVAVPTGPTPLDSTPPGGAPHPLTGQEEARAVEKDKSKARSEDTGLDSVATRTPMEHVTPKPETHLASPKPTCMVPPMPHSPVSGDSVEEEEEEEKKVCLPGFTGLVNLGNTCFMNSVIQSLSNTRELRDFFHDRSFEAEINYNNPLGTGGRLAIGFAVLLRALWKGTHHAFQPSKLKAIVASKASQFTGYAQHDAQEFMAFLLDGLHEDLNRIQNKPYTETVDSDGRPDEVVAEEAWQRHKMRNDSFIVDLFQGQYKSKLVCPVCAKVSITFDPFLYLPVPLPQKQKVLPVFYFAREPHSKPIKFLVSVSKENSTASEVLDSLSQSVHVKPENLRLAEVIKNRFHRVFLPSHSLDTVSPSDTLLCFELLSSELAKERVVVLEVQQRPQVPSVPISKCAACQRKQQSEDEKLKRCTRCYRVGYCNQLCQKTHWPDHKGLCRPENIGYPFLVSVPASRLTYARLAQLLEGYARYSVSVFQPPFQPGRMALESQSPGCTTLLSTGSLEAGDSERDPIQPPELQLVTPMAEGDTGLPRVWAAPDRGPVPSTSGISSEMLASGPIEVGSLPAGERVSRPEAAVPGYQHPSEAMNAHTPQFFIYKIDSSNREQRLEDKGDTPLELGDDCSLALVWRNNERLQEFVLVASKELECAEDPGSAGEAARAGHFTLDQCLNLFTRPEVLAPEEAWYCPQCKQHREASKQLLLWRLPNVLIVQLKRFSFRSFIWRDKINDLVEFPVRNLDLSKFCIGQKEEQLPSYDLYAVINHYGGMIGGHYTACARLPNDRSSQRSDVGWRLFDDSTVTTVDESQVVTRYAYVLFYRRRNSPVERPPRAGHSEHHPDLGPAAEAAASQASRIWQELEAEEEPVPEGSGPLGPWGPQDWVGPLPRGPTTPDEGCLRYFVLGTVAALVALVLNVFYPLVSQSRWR
Put shortly:
(§1)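 Labelled DUBs from HEK293T lysate were NeutrAvidin-enriched, digested with LysC and trypsin, and run by diaPASEF LC-MS/MS. Before that, each 495 µg sample in Tris/CHAPS/IGEPAL buffer with protease inhibitors was treated in triplicate with fragment at 200 µM or vehicle for 3 h, then with Biotin-Ahx-Ub-VS at 0.5 µM final for 1 h. Values are average log2 ratios of fragment over vehicle by unpaired t-test, based on global-median-normalised Spectronaut label-free quantities from proteins with ≥2 unique peptides.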

In assay [2] the target is USP24 (UniProt Q9UPU5). Summed up: as §1
USP24, sequence (Q9UPU5 whole entry): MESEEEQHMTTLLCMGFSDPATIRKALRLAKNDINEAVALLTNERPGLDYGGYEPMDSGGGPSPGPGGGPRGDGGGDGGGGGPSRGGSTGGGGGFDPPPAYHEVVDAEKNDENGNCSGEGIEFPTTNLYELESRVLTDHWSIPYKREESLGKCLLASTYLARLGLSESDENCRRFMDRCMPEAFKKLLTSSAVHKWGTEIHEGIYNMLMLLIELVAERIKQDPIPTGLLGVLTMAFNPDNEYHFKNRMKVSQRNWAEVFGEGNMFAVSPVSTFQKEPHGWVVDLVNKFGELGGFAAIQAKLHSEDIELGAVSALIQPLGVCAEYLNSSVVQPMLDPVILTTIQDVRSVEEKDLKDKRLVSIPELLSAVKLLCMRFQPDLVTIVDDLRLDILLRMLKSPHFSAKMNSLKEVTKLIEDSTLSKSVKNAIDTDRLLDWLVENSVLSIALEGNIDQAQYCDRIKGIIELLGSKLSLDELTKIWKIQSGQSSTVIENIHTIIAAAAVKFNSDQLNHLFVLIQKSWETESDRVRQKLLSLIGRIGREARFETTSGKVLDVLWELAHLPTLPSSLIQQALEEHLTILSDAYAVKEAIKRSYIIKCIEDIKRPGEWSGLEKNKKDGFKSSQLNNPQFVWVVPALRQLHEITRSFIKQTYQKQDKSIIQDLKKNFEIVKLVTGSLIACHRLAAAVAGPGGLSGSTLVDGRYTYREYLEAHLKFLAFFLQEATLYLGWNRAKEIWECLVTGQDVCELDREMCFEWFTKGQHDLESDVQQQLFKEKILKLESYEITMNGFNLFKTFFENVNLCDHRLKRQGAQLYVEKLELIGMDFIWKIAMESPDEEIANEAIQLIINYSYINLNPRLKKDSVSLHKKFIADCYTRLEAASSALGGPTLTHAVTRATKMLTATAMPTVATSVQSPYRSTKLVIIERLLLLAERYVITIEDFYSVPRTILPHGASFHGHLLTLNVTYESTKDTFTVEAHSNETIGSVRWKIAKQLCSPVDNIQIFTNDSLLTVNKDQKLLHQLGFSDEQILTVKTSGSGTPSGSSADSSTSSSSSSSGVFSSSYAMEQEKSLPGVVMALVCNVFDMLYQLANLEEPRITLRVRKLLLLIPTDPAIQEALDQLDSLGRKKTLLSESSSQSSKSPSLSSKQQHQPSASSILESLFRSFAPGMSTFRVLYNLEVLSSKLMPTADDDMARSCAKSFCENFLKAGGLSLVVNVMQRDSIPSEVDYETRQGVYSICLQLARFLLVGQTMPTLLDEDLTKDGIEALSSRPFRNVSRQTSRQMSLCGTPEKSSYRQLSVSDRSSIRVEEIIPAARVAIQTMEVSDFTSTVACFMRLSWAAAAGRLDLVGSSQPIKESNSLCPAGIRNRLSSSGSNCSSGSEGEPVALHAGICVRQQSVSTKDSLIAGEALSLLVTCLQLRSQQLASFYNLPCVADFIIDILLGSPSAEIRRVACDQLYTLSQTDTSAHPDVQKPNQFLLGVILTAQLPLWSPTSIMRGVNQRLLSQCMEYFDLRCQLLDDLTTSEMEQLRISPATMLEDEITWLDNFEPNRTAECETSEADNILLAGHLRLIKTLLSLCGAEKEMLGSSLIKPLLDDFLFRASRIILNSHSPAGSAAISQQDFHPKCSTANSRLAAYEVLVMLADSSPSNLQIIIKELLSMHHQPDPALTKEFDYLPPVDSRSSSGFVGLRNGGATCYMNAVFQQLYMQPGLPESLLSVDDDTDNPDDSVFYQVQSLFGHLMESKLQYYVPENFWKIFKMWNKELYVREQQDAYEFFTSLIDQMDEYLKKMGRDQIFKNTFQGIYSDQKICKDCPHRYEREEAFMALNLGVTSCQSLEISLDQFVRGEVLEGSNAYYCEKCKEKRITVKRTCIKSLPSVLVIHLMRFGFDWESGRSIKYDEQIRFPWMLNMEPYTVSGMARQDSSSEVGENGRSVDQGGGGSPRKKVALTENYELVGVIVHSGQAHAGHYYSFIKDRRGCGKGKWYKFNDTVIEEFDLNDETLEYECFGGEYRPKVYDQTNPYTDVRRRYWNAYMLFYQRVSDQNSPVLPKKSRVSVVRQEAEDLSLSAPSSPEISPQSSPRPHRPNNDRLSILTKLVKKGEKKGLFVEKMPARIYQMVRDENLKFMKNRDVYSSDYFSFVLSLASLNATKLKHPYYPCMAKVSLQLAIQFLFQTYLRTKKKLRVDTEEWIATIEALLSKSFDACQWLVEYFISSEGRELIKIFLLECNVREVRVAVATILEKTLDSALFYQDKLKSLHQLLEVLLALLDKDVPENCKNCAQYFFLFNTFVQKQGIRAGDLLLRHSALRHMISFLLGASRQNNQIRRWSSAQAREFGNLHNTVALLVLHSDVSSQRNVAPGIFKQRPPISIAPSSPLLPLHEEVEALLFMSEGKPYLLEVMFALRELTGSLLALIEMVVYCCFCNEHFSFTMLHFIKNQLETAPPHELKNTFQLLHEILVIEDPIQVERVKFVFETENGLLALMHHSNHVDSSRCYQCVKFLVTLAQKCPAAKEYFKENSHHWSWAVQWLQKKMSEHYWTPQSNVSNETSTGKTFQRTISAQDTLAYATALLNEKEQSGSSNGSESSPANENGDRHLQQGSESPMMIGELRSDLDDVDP
The target of assay [3] is T2, USP25 (UniProt Q9UHP3).
T2 sequence (whole entry): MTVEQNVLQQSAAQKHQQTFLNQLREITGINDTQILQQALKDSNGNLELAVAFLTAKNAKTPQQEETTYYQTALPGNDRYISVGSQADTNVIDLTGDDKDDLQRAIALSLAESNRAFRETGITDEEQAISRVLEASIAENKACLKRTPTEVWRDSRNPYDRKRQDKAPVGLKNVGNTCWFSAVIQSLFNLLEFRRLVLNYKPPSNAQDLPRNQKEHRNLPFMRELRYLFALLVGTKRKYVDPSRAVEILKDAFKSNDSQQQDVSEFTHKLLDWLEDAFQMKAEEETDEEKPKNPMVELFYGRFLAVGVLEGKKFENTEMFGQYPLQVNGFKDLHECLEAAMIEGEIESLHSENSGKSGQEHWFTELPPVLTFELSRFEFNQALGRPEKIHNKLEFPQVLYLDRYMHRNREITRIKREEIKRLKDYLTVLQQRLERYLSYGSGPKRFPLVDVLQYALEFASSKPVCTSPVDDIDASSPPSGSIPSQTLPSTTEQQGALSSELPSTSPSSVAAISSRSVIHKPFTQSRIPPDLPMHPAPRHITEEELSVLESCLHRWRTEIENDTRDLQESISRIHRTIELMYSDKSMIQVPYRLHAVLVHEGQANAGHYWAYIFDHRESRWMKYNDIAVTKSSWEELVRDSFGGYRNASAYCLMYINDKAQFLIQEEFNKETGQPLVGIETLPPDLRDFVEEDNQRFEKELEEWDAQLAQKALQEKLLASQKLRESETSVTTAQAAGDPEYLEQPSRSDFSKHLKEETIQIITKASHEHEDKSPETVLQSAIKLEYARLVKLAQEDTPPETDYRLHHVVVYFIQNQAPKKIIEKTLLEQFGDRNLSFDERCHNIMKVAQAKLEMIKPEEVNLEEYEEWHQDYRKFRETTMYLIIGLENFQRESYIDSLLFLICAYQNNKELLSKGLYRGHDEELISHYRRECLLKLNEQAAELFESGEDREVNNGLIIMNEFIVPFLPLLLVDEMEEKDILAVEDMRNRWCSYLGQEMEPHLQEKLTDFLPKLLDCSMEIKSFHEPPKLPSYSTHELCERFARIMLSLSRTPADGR
Put shortly: as §1

Assay [4] addresses T3, USP28 (UniProt Q96RU2).
T3 sequence (whole entry): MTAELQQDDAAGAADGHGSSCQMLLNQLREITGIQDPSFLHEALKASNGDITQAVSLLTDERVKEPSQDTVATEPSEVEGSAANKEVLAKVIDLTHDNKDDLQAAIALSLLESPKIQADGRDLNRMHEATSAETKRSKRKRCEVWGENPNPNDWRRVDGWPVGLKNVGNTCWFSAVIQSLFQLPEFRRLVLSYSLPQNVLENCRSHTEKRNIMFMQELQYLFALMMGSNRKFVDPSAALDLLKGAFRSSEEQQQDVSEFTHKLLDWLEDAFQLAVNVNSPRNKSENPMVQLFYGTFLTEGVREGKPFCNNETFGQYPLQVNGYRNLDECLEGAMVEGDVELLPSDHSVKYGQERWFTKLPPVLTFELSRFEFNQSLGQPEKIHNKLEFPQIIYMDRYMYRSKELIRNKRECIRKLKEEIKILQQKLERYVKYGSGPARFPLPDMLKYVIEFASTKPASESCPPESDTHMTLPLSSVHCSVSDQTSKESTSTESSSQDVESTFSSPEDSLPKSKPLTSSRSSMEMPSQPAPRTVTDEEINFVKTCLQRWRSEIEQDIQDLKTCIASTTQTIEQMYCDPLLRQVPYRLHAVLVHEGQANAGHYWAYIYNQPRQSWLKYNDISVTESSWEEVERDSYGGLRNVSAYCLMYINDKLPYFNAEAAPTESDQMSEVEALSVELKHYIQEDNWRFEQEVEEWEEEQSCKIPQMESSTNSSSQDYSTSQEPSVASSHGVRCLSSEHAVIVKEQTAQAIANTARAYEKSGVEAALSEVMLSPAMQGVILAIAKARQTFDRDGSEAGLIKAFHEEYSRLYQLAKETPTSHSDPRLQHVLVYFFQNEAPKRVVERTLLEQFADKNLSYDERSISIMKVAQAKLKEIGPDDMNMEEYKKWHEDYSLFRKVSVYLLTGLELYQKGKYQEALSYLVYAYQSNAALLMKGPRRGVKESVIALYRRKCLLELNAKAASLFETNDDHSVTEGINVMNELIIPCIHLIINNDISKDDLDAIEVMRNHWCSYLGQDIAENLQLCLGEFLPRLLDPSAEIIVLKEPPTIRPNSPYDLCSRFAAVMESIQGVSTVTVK
Put shortly:
as §1

The results in this text go back to the supplement of paper PMC11732987, “Enantioselective OTUD7B fragment discovery through chemoproteomics screening and high-throughput optimisation” (Communications Chemistry, 2025).

Unmarked numbers belong to inactive results.

For the compound `O=C(CCl)Nc1nc(-c2cccs2)cs1`, the “log2 ratio of Biotin-Ahx-Ub-VS probe labelling” value in assay [1] is -0.517; in assay [2], -1.48 (active); in assay [3], -0.387; in assay [4], -0.678.
